Experimental findings from PubChem BioAssay (NCATS) are described below.

Several values for one entry are separate records, joined by “and”; a condition that tells them apart may be missing. Equal values may be shown once. Values without a mark were called inactive. Inconclusive results are not listed. Activity calls are given as the source filed them. Unless noted, calls follow the shape of the dose curve; as a rule, active = well fitted curve in the direction sought with a large enough effect; inconclusive = small, poorly fitted or top-dose-only effect, or another doubt; inactive = no such curve, though single readings can be large; an effect the other way counts as inactive or inconclusive.

Experiment [1] can be described thus: Cell Viability - HepG2 (AID 433; calls by dose curve;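 also: potency is read from the fitted curve at half-maximal effect; potency for ATP loss meaning cytotoxicity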). The note with it: qHTS. The procedure, abridged:
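Cytotoxicity is scored as loss of intracellular ATP in HepG2 cells exposed to compounds for 40 h. Concentration-response curves, normalized to DMSO and 100 uM tamoxifen, give AC50 values.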
In general terms: qHTS replaces the single test concentration by a dilution series.

Experiment [2] is described as follows: Cellular Toxicity (caspase-3) SK-N-SH (AID 661).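 Also: cells exposed to compound for 16 hours; 0% = DMSO basal and 100% = 10 µM staurosporine.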 The procedure, abridged:
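Caspase 3/7 activation was read by luminogenic substrate cleavage after 16 hour treatment of SK-N-SH cells. Signal was scaled between DMSO and 10 uM staurosporine, and concentration-response data were fitted with the Hill equation for AC50.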

A short description of experiment [3]: Cellular Toxicity (caspase-3) H-4-II-E (AID 663).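 Also: cells exposed to compound for 16 hr before readout.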 The note with it: H-4-II-E rat hepatoma, scaled: DMSO 0%, 100 µM tamoxifen 100%; at 92.2 µM (top of the series). The procedure, abridged: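 Caspase 3/7 activation measured by luminescent aminoluciferin substrate cleavage after 16 hr compound treatment of H-4-II-E cells in complete medium. Increase normalized between DMSO (basal) and 100 uM tamoxifen (100%); Hill-equation AC50 from concentration-response.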

Experiment [4] in a line: MultiTox-Fluor Cytotoxicity Assay - LYMP1-001 - Dead Cells (AID 946). The procedure, abridged:
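Cytotoxicity as increased dead-cell protease fluorescence (bis-AAF-R110, 485/520 nm), read 60 min after MultiTox-Fluor reagent. Human lymphoblastoid line exposed 16 h; Hill-fitted AC50, with DMSO as 0% and 15 uM tetraoctylammonium bromide as 100%.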

Experiment [5] can be described thus: MultiTox-Fluor Cytotoxicity Assay - LYMP1-001 - Live Cells (AID 947). Also: potency is read from the fitted curve at half-maximal effect.
A short description of experiment [6]: MultiTox-Fluor Cytotoxicity Assay - LYMP1-002 - Dead Cells (AID 960). Also: nearly all actives have a fitted effect of over 60% in size. Also: potency is read from the fitted curve at half-maximal effect. Put shortly: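 Dead-cell fluorescence (Ex/Em 485/520) after 16 h compound exposure at 37 C of LYMP1-002 lymphoblastoid cells in complete medium; AC50 by Hill equation, with data scaled between DMSO and 15 uM tetraoctylammonium bromide.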
Experiment [7] is described as follows: Cell Viability - LYMP2-013 (AID 970). Also: nearly all actives have a fitted effect of over 55% in size. Also: potency is read from the fitted curve at half-maximal effect. Put shortly: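 qHTS cytotoxicity: ATP-dependent luminescence (CellTiter-Glo, 30 min room temperature) read after 24 h compound exposure at 37 C of 2500 LYMP2-013 lymphoblastoid cells per well. Concentration-response fitted with Hill equation to give AC50.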
Experiment [8] is described as follows: Cell Viability - LYMP2-002 (AID 977). Also: potency is read from the fitted curve at half-maximal effect. Put shortly:
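Human lymphoblastoid cells (2500/well) in complete medium were preincubated 5 hr at 37 C, then exposed to compounds for 24 hr at 37 C. Intracellular ATP was read by CellTiter-Glo luminescence; AC50 came from Hill-equation concentration-response fits.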

The nature of experiment [9]: Cell Viability - LYMP2-006 (AID 978). Also: nearly all actives have a fitted effect of over 60% in size. Also: potency is read from the fitted curve at half-maximal effect. The procedure, abridged:
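Concentration-dependent loss of intracellular ATP in a human lymphoblastoid line after 24 hr treatment at 37 C was measured by CellTiter-Glo luminescence, with AC50 values obtained from standard Hill-equation modelling.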

Experiment [10] can be described thus: Cell Viability - LYMP2-010 (AID 981). Also: nearly all actives have a fitted effect of over 55% in size. Also: potency is read from the fitted curve at half-maximal effect. Put shortly: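 CellTiter-Glo ATP luminescence measured cytotoxicity after 24 h compound exposure at 37 C. LYMP2-010 cells were seeded at 2500/well, with tetraoctylammonium bromide as control; concentration-response curves gave AC50 values by the Hill equation.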
Experiment [11] is described as follows: Cell Viability - LYMP2-020 (AID 986). Also: nearly all actives have a fitted effect of over 55% in size. Also: potency is read from the fitted curve at half-maximal effect. The procedure, abridged:
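Cytotoxicity in qHTS format: luminescent ATP readout from CellTiter-Glo after 24 h compound exposure at 37 C in complete medium. LYMP2-020 lymphoblastoid cells were seeded at 2500/well; concentration-response data fitted to the Hill equation for AC50.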

The nature of experiment [12]: Cell Viability - LYMP2-022 (AID 987). Also: nearly all actives have a fitted effect of over 55% in size. Also: potency is read from the fitted curve at half-maximal effect. The procedure, abridged: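 Cytotoxicity read as decreased cellular ATP (CellTiter-Glo luminescence, 30 min room temperature) after 24 hours compound exposure of 2500 lymphoblastoid LYMP2-022 cells/well at 37 C. Concentration-response data fitted with standard Hill equation for AC50.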
Experiment [13] is described as follows: Cell Viability - LYMP2-024 (AID 988). Also: nearly all actives have a fitted effect of over 60% in size. Also: potency is read from the fitted curve at half-maximal effect. The procedure, abridged:
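Cytotoxicity was taken as a decrease in ATP (CellTiter-Glo luminescence) after 24 hr compound exposure at 37 C of LYMP2-024 lymphoblastoid cells, 2500 cells/well. Concentration-response data were fitted to the Hill equation to give AC50.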

Experiment [14] addresses Voltage-gated inwardly rectifying potassium channel KCNH2 (Homo sapiens) (UniProt Q12809). The experiment in a line: qHTS Assay for Small Molecule Inhibitors of the Human hERG Channel Activity (AID 588834).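 Also: lower thallium flux fluorescence means stronger hERG block; nearly all actives have a fitted effect of over 50% in size.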 Also: potency is read from the fitted curve at half-maximal effect. The procedure, abridged: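 Cells were infected with hERG-BacMam virus for 4 hrs at room temperature, grown overnight, then seeded at 2000/well. After dye loading and roughly 10 min compound treatment, thallium influx was triggered and fluorescence recorded.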

The target in experiment [15] is Nuclear receptor ROR-gamma (Homo sapiens) (UniProt P51449). Briefly: qHTS assay for small molecule antagonists of the retinoid-related orphan receptor gamma (ROR-gamma) signaling pathway (AID 651802). Also: nearly all actives have a fitted effect of over 60% in size. Also: potency is read from the fitted curve at half-maximal effect. Put shortly: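 Luminescence (One-Glo, 30 min RT) measured 16 h after compound addition and doxycycline induction at 37C. Reporter: RORE-luciferase under TET-inducible ROR-gamma in CHO cells.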

Experiment [16] in a line: qHTS assay for small molecule antagonists of the retinoid-related orphan receptor gamma (ROR-gamma) signaling pathway - cell viability counter screen (AID 720652; active = well fitted curve in the direction sought with a large enough effect in the repeat runs; an effect the other way counts as inactive or inconclusive;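 also: compound exposure lasted 16 hr before ATP read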; also: potency is read from the fitted curve at half-maximal effect). The procedure, abridged: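 Cytotoxicity counter screen: intracellular ATP (CellTiter-Glo luminescence) measured in the doxycycline-induced CHO RORE-luciferase reporter line after 16 hr compound exposure at 37 C, 5% CO2.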

A short description of experiment [17]: qHTS assay for cell viability of HEK293 cells (AID 743288). Also: nearly all actives have a fitted effect of over 50% in size. Also: potency is read from the fitted curve at half-maximal effect. As to max response: % is scaled to controls: 0 for no effect and ±100 for the full control effect. The note with it: ATP luminescence (CellTiter-Glo), 18 h; max response: active compounds read low. The procedure, abridged:
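Quantitative high-throughput screen: compounds were pinned onto parental HEK293 cells (2,000 per well) after a minimum 5 h settling at 37 C, incubated 18 h at 37 C, and intracellular ATP measured by luciferase luminescence.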

Experiment [18] is described as follows: qHTS assay for cell viability of the p53RE-bla HCT-116 cell line (AID 743292). Also: nearly all actives have a fitted effect of over 55% in size. Also: potency is read from the fitted curve at half-maximal effect. Put shortly: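 Intracellular ATP of p53RE-bla HCT-116 cells measured by luciferase luminescence following 16 h compound incubation at 37 C; DMSO-only wells served as vehicle controls.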
Experiment [19] concerns the target Peroxisome proliferator-activated receptor alpha (Homo sapiens) (UniProt Q07869). Briefly: qHTS assay for small molecule agonists of the peroxisome proliferator-activated receptor alpha (PPARalpha) signaling pathway (AID 651778). Also: % of control where 0% means no effect. Conditions: PathHunter PPARalpha complementation, chemiluminescence, 6 h; max response: active compounds read high. The procedure, abridged:
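Chemiluminescence from complemented enzyme reported PPARalpha activation in cells after 6 hr of compound treatment at 37 C. The detection reagent was incubated for 60 min at room temperature, and compounds were scored as agonists.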

Chain of Voltage-gated inwardly rectifying potassium channel KCNH2 (Homo sapiens) (Q12809 whole entry, looked up): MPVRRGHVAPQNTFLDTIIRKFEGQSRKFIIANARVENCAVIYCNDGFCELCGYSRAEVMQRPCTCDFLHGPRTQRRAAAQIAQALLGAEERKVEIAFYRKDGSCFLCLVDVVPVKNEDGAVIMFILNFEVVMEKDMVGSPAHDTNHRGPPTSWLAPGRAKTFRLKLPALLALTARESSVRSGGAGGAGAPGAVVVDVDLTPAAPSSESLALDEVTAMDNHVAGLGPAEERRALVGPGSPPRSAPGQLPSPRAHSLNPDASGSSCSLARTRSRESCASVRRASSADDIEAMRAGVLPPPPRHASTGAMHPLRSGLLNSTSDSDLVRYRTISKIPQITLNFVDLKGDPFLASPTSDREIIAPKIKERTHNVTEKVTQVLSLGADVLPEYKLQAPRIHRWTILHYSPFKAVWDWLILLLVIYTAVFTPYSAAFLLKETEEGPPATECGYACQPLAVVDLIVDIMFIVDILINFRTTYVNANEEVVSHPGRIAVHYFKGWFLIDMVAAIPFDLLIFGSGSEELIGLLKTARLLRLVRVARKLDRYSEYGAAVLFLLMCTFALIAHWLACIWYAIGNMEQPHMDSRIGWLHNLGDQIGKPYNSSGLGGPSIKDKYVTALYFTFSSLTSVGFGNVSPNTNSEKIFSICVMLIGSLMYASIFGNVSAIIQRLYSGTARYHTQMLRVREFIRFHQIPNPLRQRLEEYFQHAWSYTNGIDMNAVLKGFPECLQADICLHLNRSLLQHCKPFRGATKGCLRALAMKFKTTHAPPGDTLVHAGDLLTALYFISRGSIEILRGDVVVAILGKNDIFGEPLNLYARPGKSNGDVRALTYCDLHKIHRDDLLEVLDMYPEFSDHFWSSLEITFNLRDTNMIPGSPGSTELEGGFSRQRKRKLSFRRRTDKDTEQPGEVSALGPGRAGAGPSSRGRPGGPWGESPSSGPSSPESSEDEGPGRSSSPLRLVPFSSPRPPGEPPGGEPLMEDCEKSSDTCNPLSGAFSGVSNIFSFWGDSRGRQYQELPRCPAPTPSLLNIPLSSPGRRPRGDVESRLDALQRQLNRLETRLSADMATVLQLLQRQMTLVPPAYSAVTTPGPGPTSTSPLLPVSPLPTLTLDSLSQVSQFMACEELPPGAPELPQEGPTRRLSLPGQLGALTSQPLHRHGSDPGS
Chain of Nuclear receptor ROR-gamma (Homo sapiens) (P51449 whole entry, looked up): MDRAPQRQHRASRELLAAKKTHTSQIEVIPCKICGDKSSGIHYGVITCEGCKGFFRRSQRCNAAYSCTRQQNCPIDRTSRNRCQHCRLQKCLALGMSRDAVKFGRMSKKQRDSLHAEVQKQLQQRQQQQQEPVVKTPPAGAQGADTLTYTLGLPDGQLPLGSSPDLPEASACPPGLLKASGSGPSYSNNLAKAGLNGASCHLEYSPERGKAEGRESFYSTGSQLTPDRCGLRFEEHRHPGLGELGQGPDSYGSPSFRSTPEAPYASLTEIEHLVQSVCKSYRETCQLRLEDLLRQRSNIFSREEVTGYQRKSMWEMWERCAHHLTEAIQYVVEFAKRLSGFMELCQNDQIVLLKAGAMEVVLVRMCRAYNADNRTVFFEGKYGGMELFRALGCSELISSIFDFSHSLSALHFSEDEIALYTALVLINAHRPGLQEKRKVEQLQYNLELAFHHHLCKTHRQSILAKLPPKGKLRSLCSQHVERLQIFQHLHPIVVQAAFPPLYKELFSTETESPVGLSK
Chain of Peroxisome proliferator-activated receptor alpha (Homo sapiens) (Q07869 whole entry, looked up): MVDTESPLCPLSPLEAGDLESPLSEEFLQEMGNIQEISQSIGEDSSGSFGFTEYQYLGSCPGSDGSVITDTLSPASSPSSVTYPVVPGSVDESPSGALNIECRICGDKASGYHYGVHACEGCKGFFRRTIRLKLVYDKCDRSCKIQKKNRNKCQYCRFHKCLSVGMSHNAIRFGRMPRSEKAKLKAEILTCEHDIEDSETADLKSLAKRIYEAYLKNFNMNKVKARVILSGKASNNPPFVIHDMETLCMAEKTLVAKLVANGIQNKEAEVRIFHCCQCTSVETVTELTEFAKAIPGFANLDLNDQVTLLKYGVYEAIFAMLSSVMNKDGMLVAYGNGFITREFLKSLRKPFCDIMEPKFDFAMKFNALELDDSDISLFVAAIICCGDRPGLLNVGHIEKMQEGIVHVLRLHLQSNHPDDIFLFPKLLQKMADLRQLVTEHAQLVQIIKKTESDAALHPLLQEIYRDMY

Turning to `c1ccc2cc3c(cc2c1)-c1cccc2cccc-3c12`, in experiment [1], the Potency is more than 92 µM. Moreover, the result in experiment [2] was inactive. Moreover, the caspase-3 activation in [3] was 0.959%. Moreover, the Potency result in [4], in [5], in experiment [6], in experiment [7], in [8] and in experiment [9] was “inactive” in each case. The Potency entry in experiment [10], in experiment [11], in experiment [12], in experiment [13], in experiment [14] and in [15] was “inactive” throughout. Further, the Potency entry in experiment [16] and in experiment [18] was “inactive” each time. Besides, in [17], the max response was 4.38% and -18.8%.

`COP(=O)(OC)O/C(=C\Cl)c1cc(Cl)c(Cl)cc1Cl`: the Potency in experiment [1] was more than 92 µM. Moreover, in experiment [2], the result was inactive. The caspase-3 activation in experiment [3] was 2.54%. Moreover, the Potency result in experiment [4], in experiment [5], in [6], in experiment [8], in [9] and in experiment [11] was “inactive” throughout. The Potency result in experiment [14], in experiment [16] and in experiment [18] was “inactive” each time. The figures for the max response in [19] and in experiment [17] were -3% and -7.38%, respectively.

On to `C[C@@H]1CC[C@@]2(OC1)O[C@H]1[C@@H](O)[C@H]3[C@@H]4CC[C@H]5C[C@@H](O[C@@H]6O[C@H](CO)[C@H](O[C@@H]7O[C@H](CO)[C@@H](O)[C@H](O[C@@H]8OC[C@@H](O)[C@H](O)[C@H]8O)[C@H]7O[C@@H]7O[C@H](CO)[C@@H](O)[C@H](O[C@@H]8O[C@H](CO)[C@@H](O)[C@H](O)[C@H]8O)[C@H]7O)[C@H](O)[C@H]6O)[C@H](O)C[C@]5(C)[C@H]4CC[C@]3(C)[C@H]1[C@@H]2C`, for which the Potency in [1] is 11.9 µM (active); in experiment [5] it was 12.6 µM (active); in experiment [7] it was 20 µM (active); in experiment [8], 25.1 µM (active); in [9] it was 20 µM (active); in experiment [10], 20 µM (active). Besides, the Potency in experiment [11] was 12.6 µM (active); in experiment [12] it was 15.8 µM (active); in experiment [13], 12.6 µM (active); in [14], 25.1 µM (active); in experiment [16] it was 11.9 µM (active); in experiment [17], 25.1 µM (active). Also, the Potency in experiment [18] is 35.5 µM (active). Also, the result in experiment [2] was inactive. In addition, the caspase-3 activation in experiment [3] is -3.54%. For the same compound, the max response in experiment [19] was -5.72%.

Regarding `Oc1c(Br)c(Br)c(Br)c(Br)c1Br`, the Potency in experiment [1] is more than 92 µM. The compound was called inactive in experiment [2]. The caspase-3 activation in experiment [3] was 10.1%. Besides, the Potency result in [4], in [5], in experiment [6], in experiment [7], in [8] and in [9] was “inactive” throughout. In addition, the Potency entry in [11], in experiment [12], in experiment [13], in experiment [14] and in experiment [16] was “inactive” in each case. For the same compound, the max response in [19] was 10%; in [17], -15.8%.

Take `Cc1ccc(O)cc1C`: the Potency in experiment [1] is more than 92 µM. Moreover, in [17], the max response is 6.02%.

In the case of `OC(c1ccc(Cl)cc1)(c1ccc(Cl)cc1)C(Cl)(Cl)Cl`, the Potency entry in experiment [4], in [5], in [7], in experiment [8], in experiment [9] and in experiment [10] was “inactive” in each case. For the same compound, the Potency result in [11], in experiment [12] and in [13] was “inactive” in each case. Also, the Potency is 39.8 µM (active) in [14] and 50.1 µM (active) in experiment [18]. The max response in [17] was 0.684% and -14.8%.

For `FC(F)(F)c1ccc(Cl)cc1`, in experiment [1], the Potency is more than 92 µM. For the same compound, in [2], the compound was called inactive. Moreover, the caspase-3 activation in [3] was 1.12%. In addition, the Potency result in experiment [4], in [5], in experiment [6], in experiment [7], in experiment [8] and in experiment [9] was “inactive” throughout. The Potency result in [10], in experiment [11], in experiment [12], in [13], in experiment [14] and in experiment [15] was “inactive” in each case. In addition, the Potency entry in experiment [16] and in experiment [18] was “inactive” in each case. Also, the max response was 1.19% and -0.788% in [19]; -1.88% and 4.63% in experiment [17].

For the compound `Nc1ccccc1C(=O)OCCc1ccccc1`, the Potency in experiment [1] is more than 92 µM. The compound was called inactive in [2]. Moreover, in experiment [3], the caspase-3 activation is -2.95%. The Potency entry in experiment [4], in [5], in experiment [6], in experiment [7], in experiment [8] and in [9] was “inactive” throughout. Also, the Potency result in experiment [10], in experiment [11], in experiment [12], in experiment [13], in [15] and in [16] was “inactive” throughout. Moreover, the Potency result in experiment [18] was “inactive”.

As to `CN(C)c1ccc(N=O)cc1`, the result in [2] was inactive. Moreover, the caspase-3 activation in [3] was -1.57%. In addition, the Potency in [5] was 10 µM (active); in [6], 3.16 µM (active); in experiment [7], 1.58 µM (active); in experiment [8], 2.51 µM (active); in [9] it was 2 µM (active); in experiment [10] it was 0.631 µM (active). Moreover, the Potency was 1.26 µM (active) in experiment [11]; 0.631 µM (active) in [12]; 0.501 µM (active) in experiment [13]; 7.5 µM (active) in experiment [15]; 39.8 µM (active) in experiment [17]. The Potency result in [14] and in [18] was “inactive” throughout. The max response in experiment [19] is -3.57%.
